# Experimental data published in the antibiotic and cytotoxicity screens of Wong et al. (2023).
# Hit rate of the full screen: of about 39,000 compounds, about 3,300 (8.5%) were called active. The list comes from a sample in which actives are over-represented; it also holds similar structures and randomly drawn compounds.
# Tested on: HepG2
# Experiment: cytotoxicity call (relative viability < 0.9)
# Settings: 10 µM
row,SMILES,cytotoxicity call
1,Cc1ccc(S(=O)(=O)Nc2ccc3c(c2)C(=O)N([C@@H](C)CO)C[C@H](C)[C@H](CN(C)Cc2ccc(C(F)(F)F)cc2)OCCCC[C@@H](C)O3)cc1,inactive
2,O=C(O)Cn1c(=O)oc2ccccc21,inactive
3,COc1ccc(NC(=O)Nc2ccc3c(c2)CC(=O)N([C@@H](C)CO)C[C@@H](C)[C@H](CN(C)S(=O)(=O)c2cn(C)cn2)O3)cc1,inactive
4,C[C@@H]1CN([C@@H](C)CO)C(=O)c2cc(NC(=O)Nc3ccccc3)ccc2O[C@@H](C)CCCCO[C@@H]1CN(C)Cc1ccc(C(F)(F)F)cc1,active
5,C[C@H]1CN([C@@H](C)CO)C(=O)c2cc(C#CC3(O)CCCC3)cnc2O[C@H]1CN(C)C(=O)Cc1ccncc1,inactive
6,COc1ccc(CN(C)C[C@H]2Oc3c(NC(=O)c4ccc(-c5nccs5)cc4)cccc3C(=O)N([C@H](C)CO)C[C@@H]2C)cc1,inactive
7,C[C@@H]1CCCCO[C@H](CN(C)S(=O)(=O)c2ccc(Cl)cc2)[C@@H](C)CN([C@H](C)CO)C(=O)c2cc(NC(=O)NC3CCCCC3)ccc2O1,inactive
8,COc1ccc(S(=O)(=O)Nc2ccc3c(c2)C(=O)N([C@@H](C)CO)C[C@@H](C)[C@@H](CN(C)C(=O)Nc2ccc(C(F)(F)F)cc2)OCCCC[C@@H](C)O3)cc1,active
9,C[C@H]1CN([C@@H](C)CO)C(=O)Cc2cc(NC(=O)c3ccncc3)ccc2O[C@H]1CN(C)Cc1ccc(-c2ccccc2)cc1,active
10,CC(C)C(=O)N1CC[C@H]2CN(CC(=O)N(C)C)S(=O)(=O)[C@@H]2CC1,inactive
11,CCCC(=O)Nc1ccc2c(c1)C(=O)N(C)C[C@@H](OC)[C@H](C)CN(Cc1ccc(-c3ccccn3)cc1)[C@@H](C)CO2,inactive
12,C[C@@H]1CN([C@@H](C)CO)C(=O)c2cc(NS(=O)(=O)c3cccs3)ccc2O[C@@H](C)CCCCO[C@@H]1CN(C)CC1CCCCC1,inactive
13,CSc1ccc(-c2nnn(CC(N)=O)n2)cc1,inactive
14,C[C@H](CO)N1C[C@H](C)[C@H](CN(C)C(=O)Nc2ccc(F)cc2)Oc2ccc(NC(=O)CCN3CCOCC3)cc2CC1=O,inactive
15,C[C@H](CO)N1C[C@H](C)[C@@H](CN(C)S(=O)(=O)c2ccc(Cl)cc2)Oc2ccc(NC(=O)C3CC3)cc2CC1=O,inactive
16,Cc1c(C(N)=O)nnn1-c1ccc(F)cc1,inactive
17,Cn1c(=O)c2c(nc(NCCN)n2C)n(C)c1=O,inactive
18,C[C@@H]1CCCCO[C@@H](CN(C)Cc2ccc3c(c2)OCO3)[C@H](C)CN([C@H](C)CO)C(=O)c2cc(NC(=O)Nc3cccc4ccccc34)ccc2O1,active
19,COCC(=O)N(C)C[C@@H]1Oc2cc(C#Cc3ccccc3)ccc2S(=O)(=O)N([C@@H](C)CO)C[C@H]1C,inactive
20,Cc1noc(C)c1NC(=O)Nc1ccc2c(c1)C(=O)N([C@H](C)CO)C[C@H](C)[C@@H](CN(C)S(C)(=O)=O)O2,inactive
21,CC(C)CN1C[C@H](C(=O)O)CC1=O,inactive
22,COc1cccc(NC(=O)N(C)C[C@@H]2Oc3ncc(C#Cc4cccnc4)cc3C(=O)N([C@@H](C)CO)C[C@H]2C)c1,inactive
23,C[C@@H]1CN([C@H](C)CO)C(=O)c2c(c3ccccc3n2C)-c2ccccc2CO[C@@H]1CN(C)Cc1cccc(O)c1,inactive
24,C[C@@H]1CCCCO[C@H](CN(C)S(=O)(=O)c2ccc(F)cc2)[C@H](C)CN([C@H](C)CO)C(=O)c2cc(NC(=O)Nc3ccc(F)cc3)ccc2O1,active

row,SMILES,cytotoxicity call
1,C[C@@H]1CN([C@@H](C)CO)C(=O)c2cc(NS(=O)(=O)c3ccccc3)ccc2O[C@@H]1CN(C)Cc1ccc(Oc2ccccc2)cc1,active
2,Cc1noc(C)c1NC(=O)Nc1ccc2c(c1)C(=O)N([C@@H](C)CO)C[C@@H](C)[C@@H](CN(C)Cc1ccc3c(c1)OCO3)OCCCC[C@@H](C)O2,inactive
3,C[C@H]1CCCCO[C@H](CN(C)Cc2ccccc2)[C@@H](C)CN([C@@H](C)CO)C(=O)c2cc(NC(=O)Nc3ccc(F)cc3)ccc2O1,active
4,C[C@H](CO)N1C[C@H](C)[C@@H](CN(C)Cc2ccc(Cl)c(Cl)c2)Oc2ccc(NS(=O)(=O)c3ccc(F)cc3)cc2C1=O,inactive
5,C[C@H]1CN([C@@H](C)CO)C(=O)Cc2cc(NS(=O)(=O)c3ccccc3)ccc2O[C@@H]1CN(C)S(=O)(=O)c1cn(C)cn1,inactive
6,Cc1ccc(S(=O)(=O)Nc2ccc3c(c2)CC(=O)N([C@@H](C)CO)C[C@H](C)[C@@H](CN(C)S(=O)(=O)c2ccccc2)O3)cc1,inactive
7,C[C@@H]1CCCCO[C@@H](CN(C)CC2CCCCC2)[C@H](C)CN([C@H](C)CO)C(=O)c2cc(NS(=O)(=O)c3cccs3)ccc2O1,inactive
8,C[C@@H]1CCCCO[C@@H](CN(C)C)[C@H](C)CN([C@@H](C)CO)C(=O)c2cc(NC(=O)Nc3ccc(C(F)(F)F)cc3)ccc2O1,inactive
9,COc1cccc(S(=O)(=O)N(C)C[C@@H]2OCc3cn(nn3)CCCC(=O)N([C@@H](C)CO)C[C@@H]2C)c1,inactive
10,CN1CCC(=C2c3ccccc3CC(=O)c3sccc32)CC1.O=C(O)C=CC(=O)O,inactive
11,COc1cc2c(cc1OC)-c1cc3ccc(OC)c(OC)c3c[n+]1CC2.[Cl-],inactive
12,C[C@@H]1CN([C@@H](C)CO)C(=O)Cc2cc(NC(=O)c3ccncc3)ccc2O[C@@H]1CN(C)S(=O)(=O)c1cn(C)cn1,inactive
13,C[C@@H]1CN([C@@H](C)CO)C(=O)c2c(c3ccccc3n2C)-c2ccccc2CO[C@@H]1CN(C)C(=O)c1cc(Cl)cc(Cl)c1,active
14,COc1ccc(S(=O)(=O)Nc2ccc3c(c2)CC(=O)N([C@H](C)CO)C[C@H](C)[C@@H](CN(C)Cc2ccc(Cl)c(Cl)c2)O3)cc1,inactive
15,C[C@@H]1CN([C@@H](C)CO)C(=O)c2cccc(NC(=O)c3ccc(-c4nccs4)cc3)c2O[C@@H]1CN(C)Cc1ccc(Oc2ccccc2)cc1,inactive
16,CC[n+]1oc(-c2ccccc2)cc1C,active
17,C[C@H](CO)N1C[C@H](C)[C@H](CN(C)Cc2ccc(Oc3ccccc3)cc2)Oc2ccc(NC(=O)Nc3ccc4c(c3)OCO4)cc2CC1=O,active
18,C[C@@H]1CN([C@H](C)CO)C(=O)c2cc(NC(=O)CCC(F)(F)F)ccc2O[C@@H](C)CCCCO[C@H]1CN(C)Cc1ccncc1,inactive
19,C[C@H]1CN([C@@H](C)CO)C(=O)Cc2cc(NC(=O)Nc3ccccc3)ccc2O[C@H]1CN(C)Cc1ccc(C(F)(F)F)cc1,active
20,COc1cccc(C)c1NC(=O)O[C@H]1[C@H](OC(=O)Nc2ccccc2-c2ccccc2)[C@H](OC(=O)Nc2ccccc2-c2ccccc2)[C@@H](OC)O[C@@H]1CO,inactive
21,C[C@@H]1CN([C@@H](C)CO)C(=O)c2cc(NS(=O)(=O)c3ccc(Cl)cc3)ccc2O[C@@H](C)CCCCO[C@@H]1CN(C)C(=O)Nc1ccc(C(F)(F)F)cc1,inactive
22,C[C@@H]1CN([C@@H](C)CO)C(=O)Cc2cc(NC(=O)c3ccncc3)ccc2O[C@H]1CN(C)Cc1ccc(-c2ccccc2)cc1,active
23,C[C@@H]1CN([C@H](C)CO)C(=O)c2cccc(NC(=O)Nc3cccc4ccccc34)c2O[C@@H]1CN(C)C(=O)NC1CCCCC1,inactive
24,C[C@@H]1CN([C@H](C)CO)C(=O)c2cc(NC(=O)NC3CCCCC3)ccc2O[C@@H](C)CCCCO[C@@H]1CN(C)S(=O)(=O)c1ccc(F)cc1,inactive
